Source: ChEMBL document CHEMBL3988442, “University of Dundee, Small-Polar-MMV Screening Library” (2021)
The campaign covered roughly 48,000 compounds. About 13,000 (27%) showed an effect of 50% or more. The list shows a part of the results.

Each compound was assayed on Wolbachia pipientis (assay: Anti-Wolbachia Cell-Based Screen). Settings: 5 µM.
Type: functional
Set-up: scale not given: in the data most compounds retested in dose-response had high values

Structure (SMILES)	Percent Effect [%]
COc1ccc(F)cc1C(=O)N1CC(c2ccncc2)C1	9.533
Fc1cccc2c1CCC2NCc1cnc(N2CCOCC2)nc1 (stereo unspecified)	3.105
Cl.O=S(=O)(N1CCCCC1)N1CCc2nc(C3CCNCC3)ncc2C1	-9.776
COc1ccc(Br)c(C(=O)NCC2CCN(C(=O)c3ccoc3)CC2)c1	-6.269
CS(=O)(=O)N[C@@H]1CCO[C@]2(CCN(CC3CCOCC3)C2)C1.O=C(O)C(F)(F)F	-3.641
C=C(C)COc1cccc(C(=O)N(CC)Cc2nccn2C)c1	0.123
Cc1nncn1CCNC(=O)C(C)(C)c1cccc(F)c1	-15.91
O=C(NCC1(O)CCOCC1)c1ccn(-c2ccccc2F)n1	-4.813
COCC1CC2(CCN(C(=O)c3ccc(C)nc3)CC2)CO1.O=C(O)C(F)(F)F (stereo unspecified)	-3.949
CCc1cnc(CNC(=O)NCCCO)s1	97.97
CC(SCC(=O)NC(N)=O)c1ccccc1F (stereo unspecified)	-3.716
CCS(=O)(=O)c1ccc(N2CCC(NC(=O)NC(C)CO)CC2)cc1 (stereo unspecified)	0.3155
N#Cc1cccc(-c2ncnn2CC2(O)CCCCC2)c1	2.299
CC1(C)OCC2(CO1)CN(S(=O)(=O)c1ccc(Br)s1)C2	-6.121
Cc1ccc(C)c(CS(=O)(=O)CC(=O)Nc2ccc(F)cc2F)c1	-7.067
CCc1nc(C2CCCN(C(=O)c3ccc(OC(C)C)nc3)C2)no1 (stereo unspecified)	4.592
N#Cc1ncn(CC(=O)N2CCCC2c2cccs2)n1 (stereo unspecified)	-17.52
CCC(C)Oc1ccc(CNCCNC(C)=O)cc1OC (stereo unspecified)	123.2
COCCN(C)c1ccc(NCc2ccsc2)nc1	-10.25
OC1CCN(C2CCN(Cc3cccc(Cn4cccn4)c3)CC2)CC1	19.22
C[C@H](c1ccc(Cl)cc1)n1c(C2CC2)n[nH]c1=O	-27.24
Cc1[nH]c2ccc(CNC(=O)c3ccc(CN4CCCC4)o3)cc2c1C	16.58
Cc1cc(C)n(CC2CCCN2C(=O)c2cnccn2)n1 (stereo unspecified)	101.9
COCC1CC2(CCN(CC3CC3)CC2)CN1Cc1csc(C)n1.O=C(O)C(F)(F)F.O=C(O)C(F)(F)F (stereo unspecified)	2.06
Cn1cc(C2CCCN2Cc2csc(-c3ccsc3)n2)cn1 (stereo unspecified)	2.773
O=C(Nc1ccccc1)N1CCC(N2Cc3ncccc3C2=O)CC1	-2.29

Structure (SMILES)	Percent Effect [%]
CCn1nnc2c1C(COCCN(C)C)CN(S(=O)(=O)CC)C2.O=C(O)C(F)(F)F (stereo unspecified)	-14.6
Cc1ncsc1-c1nnc(C2CCN(Cc3cccc(F)c3F)CC2)o1	117.8
Cc1ccc(CN2CCC[C@]3(C(=O)O)CN(C)C[C@@H]3C2)s1.O=C(O)C(F)(F)F.O=C(O)C(F)(F)F	119.8
COCCN1CCc2cc(C(=O)N(C)C)c(NCC3CC3)nc2CC1.O=C(O)C(F)(F)F.O=C(O)C(F)(F)F	1.501
CCn1c(CN2CCC(O)(c3ccc4c(c3)OCO4)CC2)cnc1SC.O=C(O)CC(O)(CC(=O)O)C(=O)O	113.8
CC(C)N1CCC(N2CCCC(C(=O)NCC3(O)CCCCC3)C2)CC1 (stereo unspecified)	0.6612
CC(C)(C)CN1CC(COc2ccccc2)Oc2ccncc2S1(=O)=O (stereo unspecified)	80.37
Cc1ccc(F)c2c1N(C(=O)Cc1c(C)nn(C)c1C)CCC2	55.91
COC(=O)N1CCCC(C(=O)Nc2ccccc2CN2CCCC2)C1 (stereo unspecified)	22.7
COCc1ncn2c1CN(C(=O)C1CC=CC1)CC2	-12.78
c1ccc(OCCN2CCC(n3cncn3)CC2)cc1	93.12
c1cc2c(cc1CN1CCN(Cc3noc(C4CC4)n3)CC1)OCO2	111.2
Cc1oc(CN(C)C(=O)c2ccc(C(F)(F)F)cc2)cc1C(=O)O	-14.62
Cn1cc(C2CC3(CCN(C(=O)c4ccsc4)CC3)NC2=O)cn1 (stereo unspecified)	-8.602
CC1CCN(C(=O)[C@@H]2C[C@@H]3CCN(CC4CCOCC4)C[C@@H]3O2)CC1.O=C(O)C(F)(F)F	-4.888
COc1cc(CNCCC(N)=O)c2c(c1)CC(C)O2 (stereo unspecified)	0.4704
COc1ccc(O[C@H]2COCCN(Cc3c[nH]c4ccccc34)C2)cc1	17.89
O=C1NCCN1C1CCCN(Cc2nnc(-c3ccc(F)cc3)o2)C1 (stereo unspecified)	8.098
CCC1CN(C(=O)COc2ccc(NC(C)=O)cc2)CCO1 (stereo unspecified)	-18.64
CN(C)C(CNc1c(NCc2ccco2)c(=O)c1=O)c1ccccc1 (stereo unspecified)	131.6
Cc1ccc(OCC(O)CN(C)CC(=O)NC(C)C)c(C)c1 (stereo unspecified)	0.9379
CCO[C@H]1CC[C@H]2[C@H]1OCCN2C(=O)CC1=CCCCC1	80.53
COc1ccc(F)c(CN2CCCC(O)(CNCc3ccoc3)C2=O)c1 (stereo unspecified)	4.177
CN(C)C(=O)COC1COC2(CCN(CC3CC3)CC2)C1.O=C(O)C(F)(F)F (stereo unspecified)	-29.66
O=C(Cc1ccc2c(c1)OCO2)N1CCCN(c2nccs2)CC1	-6.237
COCC(O)CN(C)c1ccnc2cc(F)ccc12 (stereo unspecified)	83.56

Structure (SMILES)	Percent Effect [%]
Cc1n[nH]c(C2CN(Cc3ncc(C(C)C)o3)CCO2)n1 (stereo unspecified)	3.962
Cc1cnn(CC2CCCN2C(=O)Cc2ccc3c(c2)CCO3)c1 (stereo unspecified)	96.14
Cc1ccc2cc(C(=O)NCCn3nc4ccccn4c3=O)[nH]c2c1	12.5
Cc1ccc(C(=O)N2CCc3c(COCC4CC4)cncc3C2)o1	-16.58
CN(C)C(=O)[C@H]1C[C@@H]2CCN(C3CCOCC3)C[C@@H]2O1.O=C(O)C(F)(F)F	90.19
COc1ccccc1CNC(=O)N1CCCC(NS(C)(=O)=O)C1 (stereo unspecified)	10.46
CCN1C(=O)C2(CCOCC2)c2cc(NC(=O)c3cccn3C)ccc21	0.2171
CC(NC(=O)c1ccc(=O)n(C)c1)c1ccc(OCC2CC2)c(F)c1 (stereo unspecified)	7.042
Cc1cc(NCC(=O)N(C)CC(F)(F)F)c(C(N)=O)cc1F	-3.816
Cc1csc(N2CCN(C(=O)CCn3cncn3)CC2)n1	2.857
O=C(c1ccc(=O)[nH]n1)N1CCCC1CCc1ccccc1 (stereo unspecified)	-7.859
Cc1ccc(-c2nnc(CCC(=O)NCc3cn(C)nc3C)o2)s1	-9.163
CC(C)c1nnc(CNc2ccc(SC(F)(F)F)cc2)o1	-0.02401
CCCc1ncc(CN(C)C2CCCN(CCc3ccccc3)C2)cn1 (stereo unspecified)	-21.26
N#CCSCCCN1CCN(C(=O)c2cccc(Cl)c2)CC1	87.64
O=S(=O)(N1CCCCCC1)N1CCc2sccc2C1	4.086
CC1N(CC2CC2)C(=O)COC12CCN(C(=O)c1ccncc1)CC2 (stereo unspecified)	-6.799
Cc1nn2c(nc1=O)-c1ccccc1NC2C(=O)O (stereo unspecified)	-8.075
CC(C)(C)c1cnc(CN2CCC(NC(=O)CC3CCCC3)CC2)o1	1.419
O=C(CCc1nccs1)N1CCN(c2ccc(Br)cn2)CC1	15.4
Cc1oc(-c2ccco2)nc1CC(=O)NCC(C)(C)N(C)C	-56.87
Cc1ccc(CN2CC(C(=O)NC(C)C)C3(CCOCC3)C2)s1.O=C(O)C(F)(F)F (stereo unspecified)	1.411
CC(C)C(O)CNC(=O)CCCc1ccccn1 (stereo unspecified)	-2.211
CC1CCN(CCNC(=O)C2CCN(C(=O)C(C)(C)C)CC2)CC1	2.038
COc1cc(Cl)ccc1C(=O)NCC(=O)Nc1nccs1	-9.549
O=C(c1cscn1)N1C[C@H](OCc2cccnc2)[C@H]2COC[C@H]21	102.7

Structure (SMILES)	Percent Effect [%]
COc1ccc(CN(C)c2nc3c(cnn3C)c(=O)[nH]2)c(OC)c1	-2.005
Cc1nc(N2CCCC2)nc2c1CCN(C(=O)N1CCCC1)CC2	98.24
CN1CCC2(CC1)CN(CC1CC1)CC21CCNC1=O.O=C(O)C(F)(F)F.O=C(O)C(F)(F)F (stereo unspecified)	-40.68
Cn1cc(Cl)c(CN2CCCC(Cn3cc(CO)nn3)C2)n1 (stereo unspecified)	-2.88
COc1ccc(NC(=O)N(C)Cc2ccco2)cn1	3.036
N#Cc1ccccc1N1CCCN(C(=O)CCc2nccs2)CC1	6.343
Cc1nccn1-c1cccc(C2CCCN2S(=O)(=O)N(C)C)n1 (stereo unspecified)	5.145
CN(Cc1ccc(-n2cccn2)cc1)Cc1cnc(N(C)C)nc1	-6.821
CCOCc1ncn2c1CN(C(=O)Nc1ccccc1CC)CC2	104.8
O=C(COC1CCCC1)N1CC[C@H]2OCC[C@@]2(COCC2CC2)C1	5.898
CCCc1cc(N(CCOC)CC(F)F)n2ncnc2n1	-3.752
Cc1ccccc1N1CC(C)N(C(=O)CCn2cccn2)CC1=O (stereo unspecified)	17.53
CCn1c(N)nc2cc(C(=O)N3CCN(CC(F)(F)F)CC3)cnc21	-2.793
COc1ccc(CN2CC[C@H]3[C@H]2CC(=O)N3Cc2cccc(C)n2)cc1.O=C(O)C(F)(F)F.O=C(O)C(F)(F)F	96.36
Cn1cncc1C(=O)N1CCOC2(COCCN(CC3CC3)C2)C1.O=C(O)C(F)(F)F (stereo unspecified)	104.1
CC1CCC(NS(=O)(=O)CC(=O)NC2(C(N)=O)CCCC2)CC1 (stereo unspecified)	92.28
Cc1cc(C)n(C2CN(Cc3noc(-c4ccccc4)n3)C2)n1	-5.64
Cc1nnc(NC(=O)NC(C)C(=O)NC2CCCC2)s1 (stereo unspecified)	-0.7919
O=C(C1CCC2(CCN(CC3CC3)CC2)O1)N1CCCC1.O=C(O)C(F)(F)F (stereo unspecified)	-8.008
CCN1C(=O)CCC12CCCN(Cc1ccc(F)cc1)CC2.O=C(O)C(F)(F)F (stereo unspecified)	86.81
CN(C)CCN1C[C@@H]2CN(C(=O)c3ccsc3)C[C@@H]2C1=O.O=C(O)C(F)(F)F	-6.945
Cc1ncc(CN(C)C2CCCN(Cc3noc(C4CC4)n3)C2)s1 (stereo unspecified)	1.76
CCN(CC)CC(=O)NCCc1csc(N2CCCC2)n1	7.841
